Bioassay records from PubChem.
Shown are actives, neighbours in structure and some others; about 2.6% of the full set was active somewhere.
M18AAP inhibitor = blocks P. falciparum M18 aspartyl aminopeptidase | recombinant PfM18AAP, H-Glu-NHMec fluorogenic cleavage | inhibition, % at 7.35 µM | 1.2% of 290,000 active;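 active = inhibition above the campaign mean inhibition over all tested compounds plus 3 SD, cut at about 28% in these data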;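 also: 0% = plate median of test compound wells and 100% = 2 mM ZnCl2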
ABHD5-PLIN5 inh = blocks binding of human ABHD5 to perilipin-5; Q00G26+Q8WTS1; Split G. princeps luciferase complementation, luminescence, 4 h; inhibition, % at 4 µM; 0.78% of 360,000 active;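 active = inhibition above the mean inhibition across every tested compound plus 3 SD, cut at about 22% in these data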;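 also: 0% = DMSO only wells and the 100% control is not disclosed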
Exocytosis inh = blocks lytic granule exocytosis; inhibition, % at 10 µM; TALL-104 LAMP-1 surface exposure, flow cytometry; cells stimulated with thapsigargin and PMA; 0.66% of 360,000 active;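 active = inhibition above about 55%, limit read from the data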
Platelet DG rel = platelet dense granule release activity; human platelet-rich plasma, SFLLRN dense granule ATP release, luminescence; inhibition, %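 (compounds screened at 7.5 µM in platelet-rich plasma)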; 0.22% of 300,000 active; AID 1663;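 active = mean replicate score, as percent of positive control, at or above 50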
Rce1 inhib = yeast Ras-converting enzyme inhibition. Q03530. yeast membranes, quenched prenylated peptide cleavage fluorescence. calls only. 0.27% of 290,000 active. AID 2563;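 active = fall in fluorescence gain of 50% or more versus controls, with final raw signal at or below 3038400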;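 also: plate controls were neutral control wells for no effect and wells lacking membranes for full effect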
Target sequence (Q03530 whole entry, looked up): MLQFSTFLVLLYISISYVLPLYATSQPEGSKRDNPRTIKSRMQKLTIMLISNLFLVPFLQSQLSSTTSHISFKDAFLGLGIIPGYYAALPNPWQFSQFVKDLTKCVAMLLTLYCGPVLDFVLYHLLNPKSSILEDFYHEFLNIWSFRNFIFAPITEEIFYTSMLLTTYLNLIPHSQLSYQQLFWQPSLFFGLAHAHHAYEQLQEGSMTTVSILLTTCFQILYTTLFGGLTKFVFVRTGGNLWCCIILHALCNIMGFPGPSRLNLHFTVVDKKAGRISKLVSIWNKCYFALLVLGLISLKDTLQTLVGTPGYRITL
ABHD5 PLIN5 conf = confirmation of human ABHD5-PLIN5 interaction inhibitors | shares compounds with ABHD5-PLIN5 inh | biochemical ABHD5-PLIN5 interaction, luminescence | inhibition, % at 4 µM | 67% of 2,200 active | AID 651612; in the data active = inhibition above about 23%;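 also: 0% = DMSO vehicle wells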
HNF4 counter = active in HNF4 split-luciferase counter-screen for ABHD5-PLIN5 inhibitors | shares compounds with ABHD5-PLIN5 inh | HNF4 dimerization, luminescence, biochemical | inhibition, % at 4 µM | 77% of 2,200 active | AID 651674;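 active = mean inhibition across replicate wells exceeding the computed hit threshold, cut at about 13% in these data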;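 also: light from luciferase halves that rejoin when HNF4 fusion proteins dimerize; 0% = DMSO only wells and the 100% control is not given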
Numbers without * were called inactive.

`OC[C@@H]1CN(Cc2ccco2)C[C@H](n2cnc3c(NC4CC4)ncnc32)O1` gave ABHD5-PLIN5 inh 4 and Exocytosis inh -4.
`COc1ccc(/C=N/NC(=O)CCn2cnc(-c3ccccc3)c2-c2ccccc2)cc1` gave M18AAP inhibitor -1, ABHD5-PLIN5 inh 5, Exocytosis inh -1, Platelet DG rel 0 and Rce1 inhib inactive.
Screening COc1nc(=O)n(C2C=CC(=O)O2)cc1F (stereo not given) returned ABHD5-PLIN5 inh 41*, Exocytosis inh -1, ABHD5 PLIN5 conf 52* and HNF4 counter 34*.
Screening CC1=CC(=O)N(c2ccn(C)n2)C1=O returned M18AAP inhibitor -12, ABHD5-PLIN5 inh 25*, Exocytosis inh -3, Platelet DG rel -5, Rce1 inhib inactive, ABHD5 PLIN5 conf 36* and HNF4 counter 39*.
O=C(O)c1ccc(Nc2cc(Cl)c3nonc3c2[N+](=O)[O-])cc1 was read as M18AAP inhibitor -57, ABHD5-PLIN5 inh 31*, Exocytosis inh -5, Platelet DG rel 0, ABHD5 PLIN5 conf 63* and HNF4 counter 95*.
Cc1ccc(NC(=O)c2c(C)nc3sc(C(=O)NC4CCCC4)c(N)c3c2-c2ccco2)c(C)c1 was read as M18AAP inhibitor 13, ABHD5-PLIN5 inh 0, Exocytosis inh -2, Platelet DG rel -7 and Rce1 inhib inactive.
Screening C=CCN1CCc2nc(N)sc2CC1 returned M18AAP inhibitor 4, ABHD5-PLIN5 inh -10 and Exocytosis inh 3.
For Cc1ccc(C(=O)NC2(O)C(=O)c3ccccc3C2=O)cc1C the results were M18AAP inhibitor 9, ABHD5-PLIN5 inh 11, Exocytosis inh -1, Platelet DG rel 5 and Rce1 inhib inactive.
For Cc1ccc(S(=O)(=O)N2C[C@H]3n4c(=O)ccc(=O)n4C[C@H](OC(=O)NCC4CCCCC4)[C@@]3(O)C2)cc1 the results were ABHD5-PLIN5 inh 26*, Exocytosis inh -6, ABHD5 PLIN5 conf 63* and HNF4 counter 45*.
O=C(N/N=C/C=C/c1ccco1)C(O)c1ccccc1 (stereo not given) was read as M18AAP inhibitor 5, ABHD5-PLIN5 inh 35*, Exocytosis inh 8, Platelet DG rel -9, Rce1 inhib inactive, ABHD5 PLIN5 conf 47* and HNF4 counter 60*.
`CN(C)CC1CC/C(=C\c2ccc(O)cc2)C1=O` (stereo not given) gave ABHD5-PLIN5 inh 92*, Exocytosis inh 1, ABHD5 PLIN5 conf 93* and HNF4 counter 107*.
For O=C(CCCn1c(SCc2cc(=O)n3ccccc3n2)nc2ccccc2c1=O)NCC1CCCO1 (stereo not given) the results were M18AAP inhibitor 0, ABHD5-PLIN5 inh 2, Exocytosis inh -3, Platelet DG rel 4 and Rce1 inhib inactive.
For Oc1ccccc1-c1cc(-c2ccco2)[nH]n1 the results were M18AAP inhibitor 7, ABHD5-PLIN5 inh 27*, Exocytosis inh 5, Platelet DG rel 10, Rce1 inhib inactive, ABHD5 PLIN5 conf 14 and HNF4 counter 14*.
Screening CCCCCOc1ccc(/C(C)=N/NC2=NCCN2)cc1 returned M18AAP inhibitor 0, ABHD5-PLIN5 inh 8, Exocytosis inh 35, Platelet DG rel 5 and Rce1 inhib inactive.
Screening C#CCOc1c(/C=C\c2nc(O)c([N+](=O)[O-])c(=O)[nH]2)cc(Br)cc1OC returned M18AAP inhibitor 7, ABHD5-PLIN5 inh 46*, Exocytosis inh -6, Platelet DG rel 0, Rce1 inhib inactive, ABHD5 PLIN5 conf 83* and HNF4 counter 74*.
O=C(Nc1cccc2c1C(=O)NC2=O)c1ccc(S(=O)(=O)N2CCCC2)cc1 was read as M18AAP inhibitor 11, ABHD5-PLIN5 inh -6 and Exocytosis inh -1.
For CC1(C(=O)N2CCOCC2)CCCCC1 the results were M18AAP inhibitor -1, ABHD5-PLIN5 inh -4, Exocytosis inh -1, Platelet DG rel 5 and Rce1 inhib inactive.
`CN1C/C(=C/c2cccnc2)C(=O)/C(=C/c2cccnc2)C1` gave M18AAP inhibitor 2, ABHD5-PLIN5 inh 66*, Exocytosis inh 24, ABHD5 PLIN5 conf 100* and HNF4 counter 92*.
`CCCCNC(=O)c1ccc2nc(-c3ccco3)c(-c3ccco3)nc2c1` gave M18AAP inhibitor 2, ABHD5-PLIN5 inh 14, Exocytosis inh 0, Platelet DG rel 18 and Rce1 inhib inactive.
CC(C)(C)c1ccc(/C=C(\C#N)C(=O)NC2CC2)cc1 was read as ABHD5-PLIN5 inh 28*, Exocytosis inh 1, Platelet DG rel 0, Rce1 inhib inactive, ABHD5 PLIN5 conf 47* and HNF4 counter 35*.
Cn1c(COc2ccccc2O)[n+](C)c2ccccc21 was read as M18AAP inhibitor -9, ABHD5-PLIN5 inh -6, Exocytosis inh -16 and Rce1 inhib inactive.
For Cn1c(Cl)cnc1C1CC(=O)c2cc(Cl)ccc2O1 (stereo not given) the results were M18AAP inhibitor 23, ABHD5-PLIN5 inh 32*, Exocytosis inh 6, Platelet DG rel 0, Rce1 inhib inactive, ABHD5 PLIN5 conf 20 and HNF4 counter 49*.
Screening CCOc1ccc2[nH]c3c(NCCC(C)C)ncnc3c2c1 returned M18AAP inhibitor 1, ABHD5-PLIN5 inh 4, Exocytosis inh 35, Platelet DG rel -1 and Rce1 inhib inactive.
For COc1ccc(-n2cc(CNC3CCN(C)CC3)c(-c3cccc(F)c3)n2)cc1 the results were M18AAP inhibitor -2, ABHD5-PLIN5 inh 32*, Exocytosis inh 43, Platelet DG rel 0, Rce1 inhib inactive, ABHD5 PLIN5 conf 19 and HNF4 counter 11.
For COC(=O)c1cc(NC(=O)c2ccccc2)c(=O)oc1C the results were M18AAP inhibitor 3, ABHD5-PLIN5 inh 9, Exocytosis inh -2, Platelet DG rel -3 and Rce1 inhib inactive.
CCOc1ccccc1/C=N/NC(=O)C[n+]1ccccc1 was read as ABHD5-PLIN5 inh -1 and Exocytosis inh 2.
Cc1cc(C)c2c(N)c(C(=O)NC3CCCC3)sc2n1 was read as M18AAP inhibitor 7, ABHD5-PLIN5 inh -2, Exocytosis inh -1 and Platelet DG rel -1.
`CCCSc1nc(NCc2ccco2)c2c3c(sc2n1)COC(C)(C)C3` gave M18AAP inhibitor 23, ABHD5-PLIN5 inh 28*, Exocytosis inh 4, Platelet DG rel 1, Rce1 inhib inactive, ABHD5 PLIN5 conf 7 and HNF4 counter 5.
CCN(CC)CC(C)(C)C(=O)/C=C/c1ccc(/C=C/C(=O)C(C)(C)CN(CC)CC)cc1 was read as ABHD5-PLIN5 inh 95*, Exocytosis inh 50, ABHD5 PLIN5 conf 101* and HNF4 counter 107*.
